Assay results taken from PubChem BioAssay (EPA / NIEHS).
Records with an inconclusive call do not appear. Active and inactive are the calls of the source. Rule for the calls: active = hit-call score of the fitted dose curve at least 0.9, where 1 is the maximum; inconclusive = response in the unintended direction; inactive = score below 0.9.

Legend:
[1] = target: human Peroxisome Proliferator-activated Receptor alpha (PPARa), PPARA (gene 5465) (UniProt Q07869); assay: ATG_PPARa_TRANS: Attagene TRANS-FACTORIAL HepG2 Assay for human Peroxisome Proliferator-activated Receptor alpha (PPARa) (AID 2283001);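 for AC50: potency for gain of reporter signal over DMSO so agonist or activator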
Outline: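 Transient HepG2 transfection, GAL4-UAS reporters, NR-Gal4 chimeras; 24 h compound exposure. Readout: reporter transcripts by RT-PCR, 6-FAM primer extension, HpaI digest, capillary electrophoresis. Positive direction vs DMSO baseline.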

[2] = target: human Peroxisome Proliferator-activated Receptor delta (PPARd), PPARD (gene 5467) (UniProt Q03181); assay: ATG_PPARd_TRANS: Attagene TRANS-FACTORIAL HepG2 Assay for human Peroxisome Proliferator-activated Receptor delta (PPARd) (AID 2283002)
Outline: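 Fluorescence from capillary electrophoresis of labelled RT-PCR reporter fragments gives the signal; DMSO sets baseline. Cells: HepG2 transiently carrying GAL4-UAS reporter units plus chimeric nuclear receptor-Gal4 proteins, exposed to chemicals for 24 h.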

[3] = target: Peroxisome proliferator-activated receptor gamma (Homo sapiens) (UniProt P37231); assay: ATG_PPARg_TRANS: Attagene TRANS-FACTORIAL HepG2 Assay for human Peroxisome Proliferator-activated Receptor-gamma (PPARg) (AID 2283007)
Outline: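 Twenty-four hours after chemical dosing of transiently transfected HepG2 cells, isolated RNA was converted to cDNA, reporter sequences amplified and 6-FAM-labelled, then HpaI-digested and analysed by capillary electrophoresis. Signal increase against DMSO was fitted.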

[4] = target: Nuclear receptor subfamily 1 group I member 2 (Homo sapiens) (UniProt O75469); assay: ATG_PXR_TRANS: Attagene TRANS-FACTORIAL HepG2 Assay for human Pregnane X Receptor (PXR) (AID 2283008)
Outline: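 Multiplexed TRANS reporter panel in HepG2; this component tracks PXR-Gal4-driven reporter mRNA after 24 h dosing, measured by RT-PCR with capillary electrophoresis fluorescence, fitted against DMSO.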

[5] = target: Retinoic acid receptor RXR-alpha (Homo sapiens) (UniProt P19793); assay: ATG_RXRa_TRANS: Attagene TRANS-FACTORIAL HepG2 Assay for human Retinoid X Receptor alpha (RXRa) (AID 2283012)
Outline: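 Chimeric NR-GAL4 trans-activation in HepG2, 24 h treatment; reporter transcripts quantified by fluorescence on capillary electrophoresis, analysed for upward change from DMSO.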

[6] = target: human Retinoid X Receptor beta (RXRb), RXRB (gene 6257) (UniProt P28702); assay: ATG_RXRb_TRANS: Attagene TRANS-FACTORIAL HepG2 Assay for human Retinoid X Receptor beta (RXRb) (AID 2283013)
Outline: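 After a 24 h incubation with test chemical, transfected HepG2 cells carrying NR-Gal4 fusions and GAL4-UAS reporter transcription units yield RNA whose reporter cDNA is FAM-labelled, HpaI-cut and sized by capillary electrophoresis; increases over DMSO are scored.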

[7] = target: human Thyroid Receptor alpha (THRa1), THRA (gene 7067) (UniProt P10827); assay: ATG_THRa1_TRANS: Attagene TRANS-FACTORIAL HepG2 Assay for human Thyroid Receptor alpha (THRa1) (AID 2283014)
Outline: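 Measured here is mRNA from a GAL4-UAS reporter in transfected HepG2 cells carrying a Gal4-fused receptor, 24 h post-dose. DMSO served as negative control and baseline.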

[8] = target: human Retinoic Acid Receptor gamma (RARg), RARG (gene 5916) (UniProt P13631); assay: ATG_RARg_TRANS: Attagene TRANS-FACTORIAL HepG2 Assay for human Retinoic Acid Receptor gamma (RARg) (AID 2283009)
Outline: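 Gain-of-signal relative to DMSO is reported from fluorescent capillary electrophoresis of RT-PCR reporter products. These came from HepG2 cells expressing transfected RARg-GAL4 chimeras with UAS reporters, harvested 24 h after dosing.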

[9] = target: human Retinoic Acid Receptor beta (RARb), RARB (gene 5915) (UniProt P10826); assay: ATG_RARb_TRANS: Attagene TRANS-FACTORIAL HepG2 Assay for human Retinoic Acid Receptor beta (AID 2283004)
Outline: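 Fluorescent capillary-electrophoresis detection of GAL4-UAS reporter mRNA defines the endpoint, with induction over DMSO-treated wells scored as activity. Transiently transfected human hepatoma HepG2 cells expressing exogenous NR–Gal4 proteins are exposed to test chemicals for 24 h.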

[10] = target: Retinoic acid receptor alpha (Homo sapiens) (UniProt P10276); assay: ATG_RARa_TRANS: Attagene TRANS-FACTORIAL HepG2 Assay for human Retinoic Acid Receptor alpha (RARa) (AID 2283005)
Outline: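 HepG2 transiently transfected with multiplex GAL4-UAS reporter units including a human RARa–GAL4 chimera; 24 h compound exposure. Reporter mRNA quantified by RT-PCR, 6-FAM labeling and capillary electrophoresis; gain of signal versus DMSO.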

[11] = target: human RAR-related Orphan Receptor beta (RORb), RORB (gene 6096) (UniProt Q92753); assay: ATG_RORb_TRANS: Attagene TRANS-FACTORIAL HepG2 Assay for human RAR-related Orphan Receptor beta (RORb) (AID 2283010)
Outline: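 Multiplexed transcription-factor reporter assay: HepG2 cells transiently carrying NR-Gal4/GAL4-UAS constructs, 24 h treatment, mRNA quantified by RT-PCR plus capillary electrophoresis fluorescence; activity scored as induction over DMSO.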

[12] = target: human RAR-related Orphan Receptor gamma (RORg), RORC (gene 6097) (UniProt P51449); assay: ATG_RORg_TRANS: Attagene TRANS-FACTORIAL HepG2 Assay for human RAR-related Orphan Receptor gamma (RORg) (AID 2283011)
Outline: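 Chimeric RORg-Gal4 transactivation in transfected HepG2; 24 h exposure; RT-PCR/capillary electrophoresis readout of reporter mRNA, DMSO baseline.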

Measured: AC50

human Thyroid Receptor alpha (THRa1), THRA (gene 7067), sequence (P10827 whole entry, looked up, the tested form may be a part): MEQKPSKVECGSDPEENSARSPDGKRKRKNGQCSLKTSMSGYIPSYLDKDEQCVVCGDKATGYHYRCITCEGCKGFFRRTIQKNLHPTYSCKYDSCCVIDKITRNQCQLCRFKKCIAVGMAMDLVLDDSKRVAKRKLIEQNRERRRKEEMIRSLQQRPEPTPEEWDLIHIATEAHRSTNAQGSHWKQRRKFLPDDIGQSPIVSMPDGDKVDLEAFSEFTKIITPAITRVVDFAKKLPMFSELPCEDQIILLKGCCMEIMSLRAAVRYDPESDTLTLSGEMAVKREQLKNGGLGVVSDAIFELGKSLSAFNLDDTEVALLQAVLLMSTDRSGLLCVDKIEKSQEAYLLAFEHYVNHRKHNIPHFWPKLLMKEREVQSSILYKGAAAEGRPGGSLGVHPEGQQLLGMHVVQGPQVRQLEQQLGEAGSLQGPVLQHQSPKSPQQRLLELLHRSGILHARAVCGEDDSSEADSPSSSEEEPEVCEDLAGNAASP
human Retinoid X Receptor beta (RXRb), RXRB (gene 6257), sequence (P28702 whole entry, looked up, the tested form may be a part): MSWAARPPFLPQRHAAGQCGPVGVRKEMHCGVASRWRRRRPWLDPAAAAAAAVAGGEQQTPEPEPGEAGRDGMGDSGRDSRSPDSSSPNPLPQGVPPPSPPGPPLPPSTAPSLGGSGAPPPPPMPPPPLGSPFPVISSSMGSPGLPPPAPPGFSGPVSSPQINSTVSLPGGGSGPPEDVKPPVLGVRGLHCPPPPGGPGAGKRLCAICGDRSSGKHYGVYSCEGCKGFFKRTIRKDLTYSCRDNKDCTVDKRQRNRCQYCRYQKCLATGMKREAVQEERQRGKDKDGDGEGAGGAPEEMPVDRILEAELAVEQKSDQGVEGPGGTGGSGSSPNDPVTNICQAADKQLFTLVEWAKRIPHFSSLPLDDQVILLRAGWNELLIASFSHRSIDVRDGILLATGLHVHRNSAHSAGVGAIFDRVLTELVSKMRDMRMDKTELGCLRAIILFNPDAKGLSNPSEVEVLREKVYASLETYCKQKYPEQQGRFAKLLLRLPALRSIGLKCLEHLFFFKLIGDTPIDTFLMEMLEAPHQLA
human Peroxisome Proliferator-activated Receptor alpha (PPARa), PPARA (gene 5465), sequence (Q07869 whole entry, looked up, the tested form may be a part): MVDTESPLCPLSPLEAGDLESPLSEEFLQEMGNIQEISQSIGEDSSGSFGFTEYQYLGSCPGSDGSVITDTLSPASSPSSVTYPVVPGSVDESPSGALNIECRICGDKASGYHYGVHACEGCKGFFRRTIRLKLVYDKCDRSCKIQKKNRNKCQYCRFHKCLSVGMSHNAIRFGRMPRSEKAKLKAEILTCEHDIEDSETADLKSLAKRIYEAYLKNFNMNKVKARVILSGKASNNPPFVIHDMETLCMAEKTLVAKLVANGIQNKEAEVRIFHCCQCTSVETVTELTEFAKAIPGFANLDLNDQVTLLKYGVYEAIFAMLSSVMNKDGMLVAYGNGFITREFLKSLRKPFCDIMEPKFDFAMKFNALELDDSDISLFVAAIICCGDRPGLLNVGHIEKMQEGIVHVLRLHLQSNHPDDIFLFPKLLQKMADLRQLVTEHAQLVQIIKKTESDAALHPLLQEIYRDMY
human Retinoic Acid Receptor beta (RARb), RARB (gene 5915), sequence (P10826 whole entry, looked up, the tested form may be a part): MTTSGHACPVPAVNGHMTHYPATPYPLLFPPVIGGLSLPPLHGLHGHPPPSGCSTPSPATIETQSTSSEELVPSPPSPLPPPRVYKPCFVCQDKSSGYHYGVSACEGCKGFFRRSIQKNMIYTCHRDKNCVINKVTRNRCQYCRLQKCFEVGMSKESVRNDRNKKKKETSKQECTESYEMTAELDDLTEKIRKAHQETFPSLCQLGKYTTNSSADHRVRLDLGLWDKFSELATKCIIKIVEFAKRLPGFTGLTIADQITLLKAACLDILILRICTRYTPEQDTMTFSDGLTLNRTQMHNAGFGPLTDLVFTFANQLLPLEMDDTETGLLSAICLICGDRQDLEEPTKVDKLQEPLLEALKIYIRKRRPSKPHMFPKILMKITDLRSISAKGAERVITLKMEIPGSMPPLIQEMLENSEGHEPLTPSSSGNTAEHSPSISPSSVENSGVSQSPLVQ
human RAR-related Orphan Receptor gamma (RORg), RORC (gene 6097), sequence (P51449 whole entry, looked up, the tested form may be a part): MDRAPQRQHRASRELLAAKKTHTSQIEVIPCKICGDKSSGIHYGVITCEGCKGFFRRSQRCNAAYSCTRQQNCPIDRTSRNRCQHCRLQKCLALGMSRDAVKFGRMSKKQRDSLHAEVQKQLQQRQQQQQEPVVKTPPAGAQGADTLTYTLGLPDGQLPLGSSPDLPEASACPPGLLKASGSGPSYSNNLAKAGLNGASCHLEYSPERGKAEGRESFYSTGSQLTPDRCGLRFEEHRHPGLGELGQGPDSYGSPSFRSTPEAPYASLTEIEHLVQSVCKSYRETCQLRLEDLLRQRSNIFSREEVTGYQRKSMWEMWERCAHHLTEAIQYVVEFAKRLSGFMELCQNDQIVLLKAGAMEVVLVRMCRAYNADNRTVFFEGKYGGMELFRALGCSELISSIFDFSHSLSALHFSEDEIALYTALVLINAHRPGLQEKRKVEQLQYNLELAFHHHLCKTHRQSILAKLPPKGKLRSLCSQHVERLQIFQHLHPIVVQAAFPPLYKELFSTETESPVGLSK
Retinoic acid receptor RXR-alpha (Homo sapiens), sequence (P19793 whole entry, looked up, the tested form may be a part): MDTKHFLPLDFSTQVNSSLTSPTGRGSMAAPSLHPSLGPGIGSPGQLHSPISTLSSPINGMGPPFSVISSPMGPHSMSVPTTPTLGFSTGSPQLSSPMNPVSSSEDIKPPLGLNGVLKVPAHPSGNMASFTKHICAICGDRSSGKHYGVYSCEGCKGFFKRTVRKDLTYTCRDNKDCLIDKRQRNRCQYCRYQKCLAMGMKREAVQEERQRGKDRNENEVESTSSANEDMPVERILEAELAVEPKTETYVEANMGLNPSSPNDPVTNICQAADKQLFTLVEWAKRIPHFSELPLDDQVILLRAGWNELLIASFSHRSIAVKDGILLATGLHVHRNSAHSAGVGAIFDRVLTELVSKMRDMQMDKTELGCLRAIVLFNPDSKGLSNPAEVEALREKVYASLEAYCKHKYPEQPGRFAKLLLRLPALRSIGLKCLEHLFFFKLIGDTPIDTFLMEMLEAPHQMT
Peroxisome proliferator-activated receptor gamma (Homo sapiens), sequence (P37231 whole entry, looked up): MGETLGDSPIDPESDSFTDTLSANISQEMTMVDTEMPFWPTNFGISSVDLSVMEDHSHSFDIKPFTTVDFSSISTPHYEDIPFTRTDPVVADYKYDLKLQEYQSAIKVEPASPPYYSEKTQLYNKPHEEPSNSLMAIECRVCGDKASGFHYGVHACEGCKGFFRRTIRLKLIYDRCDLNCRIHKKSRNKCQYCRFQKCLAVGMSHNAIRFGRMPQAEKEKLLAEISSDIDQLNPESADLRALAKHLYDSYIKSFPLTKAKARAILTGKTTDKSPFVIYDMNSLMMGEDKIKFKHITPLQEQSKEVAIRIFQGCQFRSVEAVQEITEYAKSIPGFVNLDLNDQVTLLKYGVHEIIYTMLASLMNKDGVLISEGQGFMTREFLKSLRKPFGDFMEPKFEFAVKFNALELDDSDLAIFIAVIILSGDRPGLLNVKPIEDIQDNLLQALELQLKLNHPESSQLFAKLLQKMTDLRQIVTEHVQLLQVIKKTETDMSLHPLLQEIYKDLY
Retinoic acid receptor alpha (Homo sapiens), sequence (P10276 whole entry, looked up, the tested form may be a part): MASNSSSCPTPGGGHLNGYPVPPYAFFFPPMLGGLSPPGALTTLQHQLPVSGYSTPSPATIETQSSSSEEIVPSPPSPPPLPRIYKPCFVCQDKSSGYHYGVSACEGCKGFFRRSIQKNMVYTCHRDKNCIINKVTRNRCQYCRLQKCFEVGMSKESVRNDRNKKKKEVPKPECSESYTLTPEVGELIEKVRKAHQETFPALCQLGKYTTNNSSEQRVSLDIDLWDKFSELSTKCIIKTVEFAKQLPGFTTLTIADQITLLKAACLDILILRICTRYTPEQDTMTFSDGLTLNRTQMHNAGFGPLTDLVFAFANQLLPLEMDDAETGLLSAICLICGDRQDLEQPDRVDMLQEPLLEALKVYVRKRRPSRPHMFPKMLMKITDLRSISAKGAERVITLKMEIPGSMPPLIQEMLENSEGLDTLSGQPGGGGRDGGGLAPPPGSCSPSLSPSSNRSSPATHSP
Nuclear receptor subfamily 1 group I member 2 (Homo sapiens), sequence (O75469 whole entry, looked up, the tested form may be a part): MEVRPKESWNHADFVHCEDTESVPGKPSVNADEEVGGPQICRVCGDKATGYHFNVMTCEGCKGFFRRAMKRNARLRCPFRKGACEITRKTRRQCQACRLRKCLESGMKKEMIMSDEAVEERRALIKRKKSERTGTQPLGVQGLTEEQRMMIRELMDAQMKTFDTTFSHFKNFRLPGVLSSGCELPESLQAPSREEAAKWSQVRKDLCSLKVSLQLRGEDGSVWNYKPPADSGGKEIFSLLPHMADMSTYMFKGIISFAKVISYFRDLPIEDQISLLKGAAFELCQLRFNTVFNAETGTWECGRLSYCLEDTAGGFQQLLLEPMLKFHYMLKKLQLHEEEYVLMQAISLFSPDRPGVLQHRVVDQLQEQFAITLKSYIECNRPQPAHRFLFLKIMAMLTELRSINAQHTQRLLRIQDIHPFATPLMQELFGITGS
human RAR-related Orphan Receptor beta (RORb), RORB (gene 6096), sequence (Q92753 whole entry, looked up, the tested form may be a part): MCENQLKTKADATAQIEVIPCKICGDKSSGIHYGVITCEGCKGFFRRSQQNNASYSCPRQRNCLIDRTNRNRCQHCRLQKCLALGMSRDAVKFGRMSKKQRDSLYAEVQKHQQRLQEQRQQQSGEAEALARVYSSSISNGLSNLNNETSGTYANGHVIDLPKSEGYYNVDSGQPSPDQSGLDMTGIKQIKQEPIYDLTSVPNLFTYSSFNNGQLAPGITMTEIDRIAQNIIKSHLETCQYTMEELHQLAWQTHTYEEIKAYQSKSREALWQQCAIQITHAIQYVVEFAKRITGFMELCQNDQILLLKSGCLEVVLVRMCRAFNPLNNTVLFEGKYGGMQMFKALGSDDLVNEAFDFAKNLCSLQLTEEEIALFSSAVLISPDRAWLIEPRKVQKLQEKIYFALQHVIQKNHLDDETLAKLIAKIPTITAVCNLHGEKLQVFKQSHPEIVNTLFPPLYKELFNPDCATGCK

C=CCOC(=O)c1ccc(C(=O)OCC=C)c(C(=O)OCC=C)c1
inactive: [2] | [4] | [5] | [6] | [7]
active: [1] 8.92 µM | [3] 27.7 µM

CCOC(=O)c1ccc(C)cc1
inactive: [1] | [2] | [3] | [8] | [5] | [6]

CN(C)c1ccc2nc3ccc(=[N+](C)C)cc-3sc2c1
active: [3] 12.1 µM | [4] 10.3 µM
not listed: [2] | [6]
inactive: all other assays above

C1CCSC1
inactive: [1] | [2] | [3] | [6]

CCCCCCCCCC[N+](C)(CCCCCCCCCC)CCC[Si](OC)(OC)OC
not listed: [8] | [9] | [10] | [11]
inactive: all other assays above

C/C=C/C=C/CCCCCCCO
inactive: [1] | [4] | [5]
active: [2] 27.2 µM | [3] 2.64 µM

NC(=O)Nc1ccccc1
inactive: [1] | [9]

O=C(OCCc1ccccc1)c1ccccc1
inactive: [1] | [2] | [9] | [8] | [12] | [6]

Cc1ccc(C)c(OCCCC(C)(C)C(=O)O)c1
active: [1] 37.4 µM | [4] 20.7 µM
not listed: [3] | [7] | [10]
inactive: all other assays above

O=S(=O)(O)c1ccc(Nc2nc(Nc3ccc(C=Cc4ccc(Nc5nc(Nc6ccc(S(=O)(=O)O)cc6)nc(N(CCO)CCO)n5)cc4S(=O)(=O)O)c(S(=O)(=O)O)c3)nc(N(CCO)CCO)n2)cc1
inactive: [1] | [2] | [10] | [3] | [12] | [5] | [6]

COC(=O)c1ccccc1C
inactive: [1] | [2] | [3] | [12] | [7]

CO[Si](CCCS)(OC)OC
inactive: [1] | [2] | [3] | [11] | [5] | [6] | [7]

COC(=O)c1ccc(C(=O)OC)c(C(=O)OC)c1
inactive: [2] | [10] | [11] | [6]
active: [1] 12.6 µM | [3] 34.5 µM

CCC(C)C(=O)OCCc1ccccc1 (stereo unspecified)
inactive: [1] | [2] | [4] | [12] | [5] | [6] | [7]

CC(=O)OCCc1ccccc1
inactive: [1] | [2] | [9] | [5] | [6] | [7]

Cc1cc(C)c(C=O)c(C)c1
active: [4] 7.01 µM
not listed: [9] | [10] | [11]
inactive: all other assays above

Nc1ccc(O)c([N+](=O)[O-])c1
not listed: [7] | [8] | [9] | [10]
inactive: all other assays above

CC(C)CC(=O)OCc1ccccc1
inactive: [1] | [2] | [3] | [12] | [6]

CC(CC=O)CC(C)(C)C (stereo unspecified)
inactive: [1] | [2] | [3] | [5] | [6] | [7]
active: [4] 7.15 µM

Cc1ccccc1CCO
inactive: [1] | [2] | [11] | [12] | [5] | [6]

O=C(O)c1cc(O)c2ccccc2c1O
active: [3] 9.25 µM | [4] 2.31 µM
not listed: [9] | [10] | [12]
inactive: all other assays above

CC1(C)CCC[C@]2(C)[C@H]3CC(=O)O[C@]3(C)CC[C@@H]12
active: [4] 6.22 µM
not listed: [7] | [9] | [11] | [12]
inactive: all other assays above

C=C(C)C(=O)OCC(O)COc1ccc(C(C)(C)c2ccc(OCC(O)COC(=O)C(=C)C)cc2)cc1 (stereo unspecified)
inactive: [1] | [2] | [8] | [11] | [5]
active: [3] 7.32 µM | [4] 6.93 µM | [7] 23.8 µM

CCCSSCCC
inactive: [1] | [2] | [10] | [8] | [11] | [12] | [5]

CCC(C)c1ccccc1 (stereo unspecified)
inactive: [1] | [2] | [3] | [4] | [8] | [11] | [6]

CCCCCCCCCCCCc1ccc(O)cc1
active: [6] 3.36 µM
inactive: [1] | [2] | [3] | [8] | [5] | [7]

CCCCCCCCCCCCCCCCCCOS(=O)(=O)O
active: [1] 27.4 µM | [2] 112 µM | [3] 8.35 µM | [6] 34.3 µM
inactive: [4]

O=C(O)CC(C(=O)O)S(=O)(=O)O (stereo unspecified)
inactive: [1] | [2] | [4] | [12] | [5]

CCCCOC(=O)CCC(C)=O
inactive: [1] | [2] | [3] | [4] | [5] | [6] | [7]

CCCCC/C=C\C/C=C\CCCCCCCC(=O)O
inactive: [2] | [5]
active: [1] 28.9 µM | [3] 11.9 µM

CC(C)=CCl
inactive: [1] | [2] | [8] | [12] | [5] | [7]

Cc1ccc2c(c1)CCCN2
inactive: [1] | [2] | [9] | [3] | [11] | [5] | [6]

C=CCCCCCCCCO
inactive: [1] | [2] | [3] | [5] | [6] | [7]

CCCC1CCCC(=O)O1 (stereo unspecified)
active: [3] 23.4 µM
inactive: [1] | [2] | [9] | [5] | [6] | [7]

CC(=O)C(C)C
not listed: [2] | [6] | [7] | [12]
inactive: all other assays above

COC(Cc1ccccc1)OC
inactive: [1] | [3] | [11] | [12] | [7]

CC(C)CCOCc1ccccc1
inactive: [1] | [3] | [12] | [6]

O=C(C=Cc1ccccc1)OCCc1ccccc1
active: [3] 3.05 µM
inactive: [1] | [11] | [12] | [5] | [6] | [7]

CCCCOCCOC(=O)COc1ccc(Cl)cc1Cl
inactive: [1] | [3] | [11] | [12]

N#CC1(N)CCCCC1
inactive: [1] | [3] | [8] | [11] | [5] | [6]

Nc1ccnc(=O)[nH]1
inactive: [1] | [3] | [11] | [12] | [6]

CCCCCCCCCCCC(=O)OCC
inactive: [1] | [3] | [8] | [12] | [6]

CCCCCCCCCCCCCC(=O)OC(C)C
not listed: [2] | [7] | [11]
inactive: all other assays above
